From PubChem
Compounds with a hit are over-represented: about 17% of the library has one in this group of screens.
ATXN2 expr inh: Primary qHTS for Inhibitors of ATXN expression | 360,000 compounds, 0.72% hits | Potency, µM (titrated, usually from 57 µM), for inactives: top-dose activity change, negative = inhibition, most hits filed as inhibitors | HEK-293 ATXN2-luciferase reporter, luminescence, 24 h; note: % is set by controls: 0 for no effect and ±100 for the full control effect; nearly all actives have a fitted effect of over 55% in size
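qHTS (up to 57 uM final) was run with 24 h compound exposure of reporter cells at 37 °C. Each well was multiplexed: SteadyGlo luminescence measured ATXN2-luciferase expression after a fluorogenic Gly-Phe-AFC viability readout (25 uM final).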
S2 tox: Viability Counterscreen for Primary qHTS for Inhibitors of ATXN expression; S2 cells (HEK-293 line with an ATXN2-luciferase reporter) viability, CellTiter-Fluor protease fluorescence, 24 h; Potency, µM (highest dose often 56.7 µM), most hits filed as cytotoxic; 400,000 compounds, 0.49% hits; AID 651635, 2014; note: nearly all actives have a fitted effect of over 40% in size
TGFb SMAD3 inh: qHTS for Inhibitors of TGF-b; HepG2 CAGA-GFP TGF-b/SMAD3 reporter, GFP fluorescence, 18 h; TGF-beta stimulated, 500 pg/mL final; Potency, µM (titrated, usually from 46.1 µM), for inactives: at the top dose activity, negative = inhibition, actives largely listed as inhibitors; 410,000 compounds, 1.2% hits; note: % is set by controls: 0 for no effect and ±100 for the full control effect; nearly all actives have a fitted effect of over 65% in size
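Cell-based qHTS in HEPG2 carrying a CAGA-GFP Smad reporter; compounds added before 500 pg/mL final TGF-beta, 18 h incubation at 37 degrees C, GFP fluorescence quantified per cell by imaging cytometry.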
HepG2 viability: qHTS for Inhibitors of TGF-b: Cytotox Counterscreen; Potency, µM (series often up to 46.1 µM), for inactives: at the highest dose activity change, negative = cytotoxicity, hits mostly cytotoxic; 410,000 compounds, 0.76% hits; HepG2 CAGA-GFP viability, ATP luminescence, 18 h; AID 588856, 2011
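CellTiter-Glo luminescence gave cytotoxicity after 18 hours at 37 degrees C. The cells were HepG2 CAGA-GFP in 1% FBS DMEM, stimulated with 500 pg/mL TGF-beta after compound addition. %Activity was normalised to no-cell wells (complete cell-killing) and DMSO (no toxicity), and curves were fitted and classified.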
DT40 TDP1 no CPT: qHTS for Inhibitors of human tyrosyl-DNA phosphodiesterase 1 (TDP1): qHTS in cells in absence of CPT. Potency, µM (titrated, usually from 46.2 µM), without a hit: top-dose activity change, negative = growth inhibition, hits mostly inhibitors. DT40 Tdp1-/- hTDP1 cells, no CPT, ATP luminescence, 48 h. 420,000 compounds, 15% hits. AID 686978, 2013; note: % is set by controls: 0 for no effect and ±100 for the full control effect; nearly all actives have a fitted effect of over 55% in size
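Chicken DT40 Tdp1-/- cells complemented with human TDP1, screened without camptothecin (DMSO vehicle only), 400 cells/well. Compounds pin-transferred, cells incubated at 37 °C for at least 48 hr. Growth read as ATP-dependent luminescence (CellTiter-Glo, 30 min at RT).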
DT40 TDP1 CPT: qHTS for Inhibitors of human tyrosyl-DNA phosphodiesterase 1 (TDP1): qHTS in cells in presence of CPT | chicken DT40 Tdp1-/-;hTDP1 cells + 20 nM CPT, ATP luminescence, 48 h | Potency, µM (titrated, usually from 46.2 µM), for the others: at the highest dose activity change, negative = growth inhibition, hits mostly inhibitors | 420,000 compounds, 12% hits; note: % is set by controls: 0 for no effect and ±100 for the full control effect; nearly all actives have a fitted effect of over 55% in size
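Chicken DT40 Tdp1-/- cells stably complemented with human TDP1 were seeded at 400 cells/well in medium containing 20 nM camptothecin, exposed to pin-transferred compounds, and grown at 37 °C for at least 48 hr. Viability was read as ATP luminescence.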
* = called active by the depositor; i = inactive; ? = inconclusive; nt = not tested or not shown. Calls come from the whole dose curve; as a rule, active = well fitted curve in the direction sought with a large enough effect; inconclusive = small, poorly fitted or top-dose-only effect, or another doubt; inactive = no such curve, though single readings can be large; an effect the other way counts as inactive or inconclusive. Potency is the fitted concentration of half-maximal effect.

SMILES	ATXN2 expr inh	S2 tox	TGFb SMAD3 inh	HepG2 viability	DT40 TDP1 no CPT	DT40 TDP1 CPT
CCOCCOC(NC(=O)c1ccccc1)(C(F)(F)F)C(F)(F)F	1%	i	1%	8%	-4%	10%
CCC(=O)N1N=C2CC(C)(C)OCC2C1c1ccccc1 (centres undefined)	-28%	i	-3%	-8%	-14%	21%
Cc1sc2ncnc(NCC3(N4CCOCC4)CCCCC3)c2c1C	-11%	i	?	-2%	23µM*	21µM*
CCOc1ccccc1C(=O)N1CCC(c2nc3ccccc3o2)CC1	nt	nt	0%	-21%	21µM*	?
O=c1[nH]cnc2n[nH]nc12	nt	nt	16%	21%	?	-8%
COc1ccc(-c2cc(C(F)(F)F)nc(NCc3ccccc3)n2)cc1OC	6%	i	-20%	-28%	21µM*	?
CCOC(=O)c1ccc(S(=O)(=O)N2CCN(C(=O)c3nn(C)c(=O)c4ccccc34)CC2)cc1	nt	i	-5%	9%	?	-25%
COC(=O)N/N=C/c1cn(CCOc2ccc(OC)cc2)c2ccccc12	-24%	i	?	-36%	?	?
COc1cc(C(=O)OCC(=O)N2CCC(Cc3ccccc3)CC2)cc(OC)c1OC	-5%	?	11%	-26%	16µM*	?
COc1ccc(OCCN2CCC(C(=O)NC(c3ccc(F)cc3)c3ncccc3C)CC2)cc1 (centres undefined)	-5%	i	-5%	-17%	16µM*	?
COc1cc2c(cc1OC)C(c1c(Cl)cccc1Cl)=NCC2	-6%	i	?	-16%	0.23µM*	0.26µM*
O=C(COC(=O)[C@H](Cc1ccccc1)NC(=O)c1ccco1)NCc1ccccc1	nt	nt	-10%	-9%	-15%	-4%
COc1ccccc1N1CCN(c2ncnc3c2cnn3-c2ccc(C)cc2)CC1	1%	i	-3%	8%	-5%	-20%
CC(C)(C)C(=O)Cn1c(=O)n(CCCCCC(=O)NCc2ccccc2Cl)c(=O)c2sccc21	nt	nt	-26%	-24%	21µM*	?
O=C(CCSCc1cccc(Cl)c1)NCc1ccccc1Cl	nt	nt	-25%	-47%	26µM*	?
COC(=O)[C@]12CCCCC=C1N(Cc1ccc(Cl)cc1Cl)C(=O)[C@H](CC(=O)N1CCN(C(=O)C3CC3)CC1)C2	0%	nt	nt	nt	?	?
COc1ccccc1-c1cnc(C(O)c2cc(C)c(OC)c(C)c2)[nH]1 (centres undefined)	-25%	i	7%	-18%	23µM*	23µM*
CC1(C(=O)NCc2ccccc2)Cc2c(-c3cccc(C(N)=O)c3)ccnc2O1 (centres undefined)	4%	?	23%	0%	2.3µM*	3.3µM*
C1=C(C(c2nnnn2C2CCCCC2)N2CCCCC2)COc2ccccc21 (centres undefined)	3%	i	4%	5%	16µM*	?
Cc1ccc(-c2nnc(SCC(=O)c3ccc(Cl)cc3)n2-c2ccccc2)cc1	nt	nt	2%	1%	8.2µM*	4.6µM*
O=C(CN1CCCCC1)Nc1cccc([N+](=O)[O-])c1	-15%	i	3%	-12%	-16%	-7%
CC(O)[C@@H]1NC(=O)[C@H](Cc2ccccc2)NC(=O)[C@H](C(C)O)NC(=O)[C@H](CCCCN)NC(=O)[C@H](Cc2c[nH]c3ccccc23)NC(=O)[C@H](Cc2ccccc2)NC(=O)[C@H](Cc2ccccc2)NC(=O)[C@H](CC(N)=O)NC(=O)[C@H](CCCCN)NC(=O)[C@@H](NC(=O)CNC(=O)[C@H](C)N)CSSC[C@@H](C(=O)O)NC(=O)[C@H](CO)NC1=O (some centres undefined)	nt	nt	nt	nt	-13%	-7%
CC(C)(C)NC(=O)Nc1ccc(Br)cc1	14%	i	5%	-2%	-1%	?
